# Reference: PubChem BioAssay (Tox21)
# A number with no mark means an inactive call. Results filed as inconclusive are left out. Entries that show only a call come without a potency. Activity calls are given as the source filed them. Unless noted, calls follow the shape of the dose curve; as a rule, active = well fitted curve in the direction sought with a large enough effect in the repeat runs; inconclusive = weak or mixed curves; inactive = no such curve, though single readings can be large; an effect the other way counts as inactive or inconclusive.
# Columns and labels:
# [1] = target: Progesterone receptor (Homo sapiens) (UniProt P06401); test: qHTS assay to identify small molecule agonists of the progesterone receptor (PR) signaling pathway (AID 1346784; calls by dose curve; also: nearly all actives have a fitted effect of over 30% in size)
# In short: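 The screen uses PR-UAS-bla HEK 293T cells in charcoal-stripped serum (2%). Compounds are applied for 16 hr at 37C after a 6 hr pre-incubation, and reporter activity is detected with a FRET beta-lactamase substrate after 2 hr at room temperature.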
# [2] = target: Progesterone receptor (Homo sapiens) (UniProt P06401); test: qHTS assay to identify small molecule antagonists of the progesterone receptor (PR) signaling pathway (AID 1346795; active = well fitted inhibition curve with a large enough effect in the signal ratio in the repeat runs, not every such curve was filed as active; the % refers to the signal ratio; also: potency is read from the fitted curve at half-maximal effect)
# In short: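 After 6 hr plating at 37C in 2% stripped-serum medium, PR-UAS-bla HEK293T cells got compounds, then 1 nM R5020. Sixteen hours later, LiveBLAzer substrate was applied for 2 hr at room temperature and fluorescence was recorded.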
# [3] = qHTS assay to identify small molecule antagonists of the progesterone receptor (PR) signaling pathway - cell viability counter screen (AID 1346798); also: nearly all actives have a fitted effect of over 50% in size; also: potency is read from the fitted curve at half-maximal effect; as to activity change, negative = cytotoxicity: series mostly up to about 92 µM
# In short: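 Viability was determined by ATP-based luminescence (CellTiter-Glo) in PR-UAS-bla HEK293T cells cultured in 2% charcoal-stripped serum and incubated 16 hr with compounds under R5020 stimulation.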
# [4] = qHTS assay to identify small molecule antagonists of the TGF-beta/Smad signaling pathway - cell viability counter screen (AID 1346824); also: nearly all actives have a fitted effect of over 50% in size
# In short: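 SBE-bla HEK 293T cells, incubated overnight, then compound plus 0.25 ng/mL TGF-beta1 (stock added) for 5 hr at 37 C. Viability was read in the same wells by CellTiter-Glo luminescence after 30 min at room temperature.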
# [5] = qHTS assay to identify small molecule agonists of the TGF-beta/Smad signaling pathway - cell viability counter screen (AID 1346829); also: top concentration of the series differs between compounds; nearly all actives have a fitted effect of over 45% in size
# In short: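 After overnight seating at 37 C and 5% CO2, reporter cells got compounds for 5 hr and FRET substrate for 2 hr; cell viability then came from CellTiter-Glo luminescence.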
# [6] = qHTS assay to identify small molecule agonists of the TGF-beta/Smad signaling pathway (AID 1346859; active = well fitted activation curve with a large enough effect in the signal ratio in the repeat runs, not every such curve was filed as active; the % refers to the signal ratio; also: series mostly up to about 77 µM)
# In short: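 Dual-wavelength fluorescence (460/530 nm emission) quantified beta-lactamase expression under the Smad binding element in HEK 293T cells following 5 hr compound treatment at 37 C.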
# [7] = target: Thyrotropin-releasing hormone receptor (Homo sapiens) (UniProt P34981); test: qHTS assay to identify small molecule antagonists of the thyrotropin-releasing hormone receptor (TRHR) signaling pathway (AID 1346877; active = well fitted inhibition curve with a large enough effect in the repeat runs, not every such curve was filed as active; also: series mostly up to about 51 µM)
# In short: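 Cells (TRHR-HEK293) are plated and kept 18 h at 37 °C/5% CO2. A calcium-sensitive dye is added for 2 h, compound follows for 5 min at room temperature, and TRH is then given at 1 nM final.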
# [8] = target: Thyrotropin-releasing hormone receptor (Homo sapiens) (UniProt P34981); test: qHTS assay to identify small molecule agonists of the thyrotropin-releasing hormone receptor (TRHR) signaling pathway (AID 1346891; calls by dose curve;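 also: HEK293 cells expressing TRHR with calcium dye readout; series mostly up to about 58 µM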)
# In short: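 Kinetic fluorescence (3 min, 1 s intervals) reported intracellular calcium after compound transfer onto TRHR-Hek293 cells pre-loaded with dye for 2 h at 37 °C.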
# [9] = Human pregnane X receptor (PXR) small molecule agonists, qHTS cell viability counter screen (AID 1346977); also: nearly all actives have a fitted effect of over 50% in size; also: potency is read from the fitted curve at half-maximal effect
# In short: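 HepG2 cells stably carrying the PXR-Luc reporter are cultured with 5% charcoal-stripped FBS and treated with compounds for 24hr. CellTiter-Fluor is added at 23hr and fluorescence is read after 1hr.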
# [10] = qHTS assay to identify small molecule agonists of the progesterone receptor (PR) signaling pathway - cell viability counter screen (AID 1346799; calls by dose curve; also: nearly all actives have a fitted effect of over 45% in size; also: potency is read from the fitted curve at half-maximal effect)
# In short: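 Viability was scored by ATP luminescence (CellTiter-Glo, 30 min, room temperature) in the same wells used for the reporter readout, after 16 hr compound exposure of PR-UAS-bla HEK293T cells.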
# Chain of Thyrotropin-releasing hormone receptor (Homo sapiens) (P34981 whole entry, looked up): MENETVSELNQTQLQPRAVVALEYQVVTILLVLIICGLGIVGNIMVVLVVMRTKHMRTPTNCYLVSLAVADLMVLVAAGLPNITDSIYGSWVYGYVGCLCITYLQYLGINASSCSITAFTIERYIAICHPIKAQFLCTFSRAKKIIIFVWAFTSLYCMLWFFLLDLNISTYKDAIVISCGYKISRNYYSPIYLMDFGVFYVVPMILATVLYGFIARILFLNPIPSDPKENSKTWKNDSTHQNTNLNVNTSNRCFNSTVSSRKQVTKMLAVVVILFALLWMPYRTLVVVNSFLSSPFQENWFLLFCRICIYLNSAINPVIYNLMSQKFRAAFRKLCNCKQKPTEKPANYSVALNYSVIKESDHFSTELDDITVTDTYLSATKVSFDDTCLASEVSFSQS
# Chain of Progesterone receptor (Homo sapiens) (P06401 whole entry, looked up): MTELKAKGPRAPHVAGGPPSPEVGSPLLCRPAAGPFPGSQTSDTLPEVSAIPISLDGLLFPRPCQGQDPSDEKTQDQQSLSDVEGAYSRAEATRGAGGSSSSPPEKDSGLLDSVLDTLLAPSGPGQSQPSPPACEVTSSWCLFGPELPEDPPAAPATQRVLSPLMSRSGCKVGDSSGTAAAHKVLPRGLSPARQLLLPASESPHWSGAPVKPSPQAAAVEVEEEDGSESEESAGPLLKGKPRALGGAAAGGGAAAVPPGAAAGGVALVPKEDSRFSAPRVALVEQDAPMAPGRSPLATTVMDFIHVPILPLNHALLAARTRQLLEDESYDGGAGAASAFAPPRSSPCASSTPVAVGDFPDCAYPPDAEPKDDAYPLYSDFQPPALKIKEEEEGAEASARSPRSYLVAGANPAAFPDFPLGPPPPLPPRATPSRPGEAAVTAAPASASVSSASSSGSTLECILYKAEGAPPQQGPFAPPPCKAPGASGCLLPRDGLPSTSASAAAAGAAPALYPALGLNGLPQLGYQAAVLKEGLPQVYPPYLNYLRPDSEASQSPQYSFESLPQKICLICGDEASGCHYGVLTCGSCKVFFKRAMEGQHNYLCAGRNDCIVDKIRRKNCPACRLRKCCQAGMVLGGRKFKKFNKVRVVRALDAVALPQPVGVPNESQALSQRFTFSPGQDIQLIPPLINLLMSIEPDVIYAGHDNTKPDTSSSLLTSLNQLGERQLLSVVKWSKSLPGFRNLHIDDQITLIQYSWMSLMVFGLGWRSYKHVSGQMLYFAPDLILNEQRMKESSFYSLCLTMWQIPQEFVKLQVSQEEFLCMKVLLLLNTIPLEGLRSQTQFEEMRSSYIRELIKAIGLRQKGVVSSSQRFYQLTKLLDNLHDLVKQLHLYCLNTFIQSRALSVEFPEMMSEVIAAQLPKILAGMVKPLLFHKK
structure (smiles),measurement,setting,value
C=CCOC(=O)CCC1CCCCC1,Potency,[1],inactive
same,Potency,[2],inactive
same,Potency,[3],inactive
same,Potency,[4],inactive
same,outcome,[5],inactive
same,Potency,[6],inactive
same,outcome,[7],inactive
same,Potency,[8],inactive
same,Potency,[9],inactive
COc1cc2nc(Cl)nc(N)c2cc1OC,Potency,[1],inactive
same,Potency,[2],inactive
same,Potency,[3],inactive
same,Potency,[4],inactive
same,outcome,[5],inactive
same,Potency,[6],inactive
same,outcome,[7],inactive
same,Potency,[8],inactive
same,Potency,[9],inactive
C/C=C/C(=O)CC,activation,[1],0.707% [at 19 µM]
same,"activity change, negative = inhibition",[2],-21.4% [at 18.9 µM]
same,"activity change, negative = cytotoxicity",[10],-14.3% [at 19 µM]
same,"viability change, negative = cytotoxic",[4],-21.1% [at 15.8 µM]
same,"activity change, negative = cytotoxicity",[5],-6.07% [at 15.8 µM]
same,activation,[6],4.38% [at 15.8 µM]
same,"activity, negative = inhibition",[7],-0.562% [at 10.5 µM]
same,activation,[8],-0.663% [at 11.8 µM]
same,"activity change, negative = cytotoxicity",[9],-29.3% [at 19 µM]
CCN(CC)c1ccc(C(=C2C=CC(=[N+](CC)CC)C=C2)c2cc(S(=O)(=O)O)ccc2S(=O)(=O)[O-])cc1,Potency,[1],inactive
same,Potency,[2],inactive
same,Potency,[3],inactive
same,Potency,[6],inactive
same,outcome,[7],inactive
same,Potency,[8],inactive
same,Potency,[9],15 µM (active)
CCCCCCCCCCCc1ccccc1,Potency,[1],inactive
same,Potency,[2],inactive
same,Potency,[10],inactive
same,Potency,[4],inactive
same,outcome,[5],inactive
same,Potency,[6],inactive
same,outcome,[7],inactive
same,Potency,[8],inactive
COc1ccnc(CS(=O)c2nc3ccc(OC(F)F)cc3[nH]2)c1OC (stereo unspecified),Potency,[1],inactive
same,Potency,[2],inactive
same,Potency,[3],inactive
same,Potency,[4],inactive
same,outcome,[5],inactive
same,Potency,[6],inactive
same,Potency,[9],inactive
CCCn1cnc2c1c(=O)n(CCCCC(C)=O)c(=O)n2C,Potency,[1],inactive
same,Potency,[2],inactive
same,Potency,[3],inactive
same,Potency,[4],inactive
same,outcome,[5],inactive
same,Potency,[6],inactive
same,outcome,[7],inactive
same,Potency,[8],inactive
same,Potency,[9],inactive
CC[N+](C)(CC)CCOC(=O)C(O)(c1ccccc1)C1CCCCC1 (stereo unspecified),Potency,[1],inactive
same,Potency,[2],inactive
same,Potency,[3],inactive
same,Potency,[4],inactive
same,outcome,[5],inactive
same,Potency,[6],inactive
same,Potency,[9],inactive
CN(C)CCN(Cc1ccc(Cl)cc1)c1ccccn1,Potency,[1],inactive
same,Potency,[2],inactive
same,Potency,[10],inactive
same,Potency,[4],inactive
same,outcome,[5],inactive
same,Potency,[6],inactive
same,outcome,[7],inactive
same,Potency,[8],inactive
CC(C)(C)Cl,Potency,[1],inactive
same,Potency,[2],inactive
same,Potency,[3],inactive
same,Potency,[4],inactive
same,outcome,[5],inactive
same,Potency,[6],inactive
same,outcome,[7],inactive
same,Potency,[8],inactive
same,Potency,[9],inactive
CCN(CC)CCNc1ccc(CNC=O)c2sc3ccc(OC)cc3c(=O)c12,Potency,[1],inactive
same,Potency,[2],43.3 µM (active)
same,Potency,[3],24.3 µM (active)
same,Potency,[4],inactive
same,outcome,[5],inactive
same,Potency,[6],inactive
same,outcome,[7],inactive
same,Potency,[8],inactive
same,Potency,[9],9.69 µM (active)
CC(C)=CCC/C(C)=C/CC/C(C)=C/CO,Potency,[1],inactive
same,Potency,[3],inactive
same,Potency,[4],inactive
same,outcome,[5],inactive
same,Potency,[6],inactive
same,outcome,[7],inactive
same,Potency,[8],inactive
CC(C)CC(=O)C1C(=O)c2ccccc2C1=O,Potency,[1],inactive
same,Potency,[2],inactive
same,Potency,[4],inactive
same,outcome,[5],inactive
same,Potency,[6],inactive
same,outcome,[7],inactive
same,Potency,[8],inactive
same,Potency,[9],inactive
CCCCc1nc2cccnc2n1Cc1ccc(-c2ccccc2-c2nnn[nH]2)cc1,Potency,[1],inactive
same,Potency,[3],inactive
same,Potency,[10],inactive
same,Potency,[4],inactive
same,outcome,[5],inactive
same,outcome,[7],inactive
same,Potency,[8],inactive
same,Potency,[9],inactive
CCCCCCCCCCCCCCCCOS(=O)(=O)O,Potency,[1],inactive
same,Potency,[2],inactive
same,Potency,[10],18.8 µM (active)
same,Potency,[4],inactive
same,outcome,[5],inactive
same,Potency,[6],inactive
same,Potency,[9],inactive
CC(=O)[O][Al],Potency,[1],inactive
same,Potency,[3],inactive
same,Potency,[10],inactive
same,Potency,[4],inactive
same,outcome,[5],inactive
same,Potency,[6],inactive
same,Potency,[9],inactive
c1ccc(C(O[C@H]2CCCN(CCc3ccc4c(c3)OCO4)C2)c2ccccc2)cc1,Potency,[1],inactive
same,Potency,[3],inactive
same,Potency,[4],inactive
same,outcome,[5],inactive
same,Potency,[6],inactive
same,outcome,[7],inactive
same,Potency,[8],inactive
CN1CCC(=C2c3ccccc3Sc3ccccc32)CC1,Potency,[1],inactive
same,Potency,[2],23.7 µM (active)
same,Potency,[10],inactive
same,Potency,[4],inactive
same,outcome,[5],inactive
same,Potency,[6],inactive
same,outcome,[7],inactive
same,Potency,[8],inactive
same,Potency,[9],23.7 µM (active)
CN(C)C(=O)NC1(c2ccccc2)CCN(CC[C@@]2(c3ccc(F)c(F)c3)CN(C(=O)c3ccccc3)CCO2)CC1,Potency,[1],inactive
same,Potency,[2],inactive
same,Potency,[10],inactive
same,Potency,[4],inactive
same,Potency,[6],inactive
same,outcome,[7],inactive
same,Potency,[8],inactive
CCOc1ccc(N)c([N+](=O)[O-])c1,Potency,[1],inactive
same,Potency,[3],inactive
same,Potency,[10],inactive
same,Potency,[4],inactive
same,outcome,[5],inactive
same,Potency,[6],inactive
same,outcome,[7],inactive
same,Potency,[8],inactive
same,Potency,[9],inactive
CCCOC(C(=O)OC1CCN(C)CC1)(c1ccccc1)c1ccccc1,Potency,[1],inactive
same,Potency,[2],inactive
same,Potency,[4],inactive
same,outcome,[5],inactive
same,Potency,[6],inactive
same,Potency,[9],23.7 µM (active)
CCO[C@H](Cc1ccc(OCCc2ccc(OS(C)(=O)=O)cc2)cc1)C(=O)O,Potency,[1],inactive
same,Potency,[2],inactive
same,Potency,[4],inactive
same,outcome,[5],inactive
same,Potency,[6],inactive
NCC(=O)CCC(=O)O,Potency,[1],inactive
same,Potency,[2],inactive
same,Potency,[10],inactive
same,Potency,[4],inactive
same,outcome,[5],inactive
same,Potency,[6],inactive
same,Potency,[9],inactive
NC(=O)C(c1ccccc1)(c1ccccc1)[C@@H]1CCN(CCc2ccc3c(c2)CCO3)C1,Potency,[1],inactive
same,Potency,[3],inactive
same,Potency,[10],inactive
same,outcome,[5],inactive
same,Potency,[6],inactive
same,outcome,[7],inactive
same,Potency,[8],inactive
CC(C)C[C@H]1C(=O)N2CCC[C@H]2[C@]2(O)O[C@](NC(=O)[C@@H]3C=C4c5cccc6[nH]c(Br)c(c56)C[C@H]4N(C)C3)(C(C)C)C(=O)N12,Potency,[1],inactive
same,Potency,[2],inactive
same,Potency,[4],inactive
same,outcome,[5],inactive
same,Potency,[6],inactive
same,outcome,[7],inactive
same,Potency,[8],inactive
CC(CC=O)c1ccccc1 (stereo unspecified),Potency,[1],inactive
same,Potency,[3],inactive
same,Potency,[10],inactive
same,Potency,[4],inactive
same,outcome,[5],inactive
same,Potency,[6],inactive
same,outcome,[7],inactive
same,Potency,[8],inactive
same,Potency,[9],inactive
